# Paper PMC11006913
# Numbering of substitutions follows the chain as printed.
# Tests used:
# Test in all cases: PBM; 200 nM protein, PBS
# Conditions in all cases: dsDNA, one strand shown
# [1] = biological target: HOXA7 (Homo sapiens, UniProt P31268 116-202)
# [2] = biological target: HOXA7 (Homo sapiens, UniProt P31268 116-202, W177C)
# [3] = biological target: HOXC10 (Homo sapiens, UniProt Q9NYD6 254-340)
# [4] = biological target: ALX3 (Homo sapiens, UniProt O95076 139-225, N203Q)
# [5] = biological target: HOXC10 (Homo sapiens, UniProt Q9NYD6 254-340, K271E)
# Chain of HOXC10 (Homo sapiens, UniProt Q9NYD6 254-340, K271E) (Q9NYD6 254-340 K271E): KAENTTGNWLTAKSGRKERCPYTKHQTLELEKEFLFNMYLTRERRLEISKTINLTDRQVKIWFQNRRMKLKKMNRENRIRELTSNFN
# [6] = biological target: ALX3 (Homo sapiens, UniProt O95076 139-225)
# Chain of ALX3 (Homo sapiens, UniProt O95076 139-225) (O95076 139-225): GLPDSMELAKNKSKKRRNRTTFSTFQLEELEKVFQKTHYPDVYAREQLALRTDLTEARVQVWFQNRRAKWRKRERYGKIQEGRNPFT
# [7] = biological target: ALX3 (Homo sapiens, UniProt O95076 139-225, L168Q)
# Chain of ALX3 (Homo sapiens, UniProt O95076 139-225, L168Q) (O95076 139-225 L168Q): as the sequence (O95076 139-225) above, with L30Q counted along it
# [8] = biological target: ALX3 (Homo sapiens, UniProt O95076 139-225, L168V)
# Chain of ALX3 (Homo sapiens, UniProt O95076 139-225, L168V) (O95076 139-225 L168V): as the sequence (O95076 139-225) above, with L30V counted along it
# [9] = biological target: ALX3 (Homo sapiens, UniProt O95076 139-225, N203S)
# Chain of ALX3 (Homo sapiens, UniProt O95076 139-225, N203S) (O95076 139-225 N203S): as the sequence (O95076 139-225) above, with N65S counted along it
# [10] = biological target: T1, NKX2-6 (Homo sapiens, UniProt A6NCS4 118-204, R150C)
# T1 sequence: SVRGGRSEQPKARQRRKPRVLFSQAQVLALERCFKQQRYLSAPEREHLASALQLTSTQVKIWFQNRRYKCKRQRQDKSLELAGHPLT
# [11] = biological target: MSX2 (Homo sapiens, UniProt P35548 130-214, R199I)
# Chain of MSX2 (Homo sapiens, UniProt P35548 130-214, R199I) (P35548 130-214 R199I): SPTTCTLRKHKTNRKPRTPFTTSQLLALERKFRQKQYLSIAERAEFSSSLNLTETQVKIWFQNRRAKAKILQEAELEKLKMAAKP
# [12] = biological target: MSX2 (Homo sapiens, UniProt P35548 130-214)
# Chain of MSX2 (Homo sapiens, UniProt P35548 130-214) (P35548 130-214): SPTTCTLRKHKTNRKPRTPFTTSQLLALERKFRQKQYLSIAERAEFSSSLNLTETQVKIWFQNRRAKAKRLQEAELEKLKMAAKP
# [13] = biological target: MSX2 (Homo sapiens, UniProt P35548 130-214, F161Y)
# Chain of MSX2 (Homo sapiens, UniProt P35548 130-214, F161Y) (P35548 130-214 F161Y): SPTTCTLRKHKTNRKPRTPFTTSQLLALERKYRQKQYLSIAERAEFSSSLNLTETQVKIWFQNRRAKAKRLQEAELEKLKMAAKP
# [14] = biological target: T2, PAX4 (Homo sapiens, UniProt O43316 9-242, R200K)
# T2 sequence: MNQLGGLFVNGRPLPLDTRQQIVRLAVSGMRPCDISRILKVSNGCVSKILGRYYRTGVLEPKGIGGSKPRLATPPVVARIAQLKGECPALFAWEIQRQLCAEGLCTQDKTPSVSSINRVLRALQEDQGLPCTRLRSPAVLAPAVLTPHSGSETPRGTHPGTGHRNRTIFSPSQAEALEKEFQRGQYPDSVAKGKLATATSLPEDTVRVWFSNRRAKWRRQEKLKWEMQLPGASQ
# [15] = biological target: T3, PAX4 (Homo sapiens, UniProt O43316 9-242)
# T3 sequence: T2 sequence with K192R
# [16] = biological target: ALX1 (Homo sapiens, UniProt Q15699 118-204, L144V)
# Chain of ALX1 (Homo sapiens, UniProt Q15699 118-204, L144V) (Q15699 118-204 L144V): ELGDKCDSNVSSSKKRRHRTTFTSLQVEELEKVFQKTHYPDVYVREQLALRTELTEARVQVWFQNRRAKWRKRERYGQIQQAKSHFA
# [17] = biological target: T4, PAX4 (Homo sapiens, UniProt O43316 9-242, R200Q)
# T4 sequence: T2 sequence with K192Q
# [18] = biological target: ALX1 (Homo sapiens, UniProt Q15699 118-204, L144R)
# Chain of ALX1 (Homo sapiens, UniProt Q15699 118-204, L144R) (Q15699 118-204 L144R): as the sequence (Q15699 118-204 L144V) above, with V27R counted along it
# [19] = biological target: T5, PAX4 (Homo sapiens, UniProt O43316 9-242, F177V)
# T5 sequence: T2 sequence with F169V, K192R
# [20] = biological target: T6, PAX4 (Homo sapiens, UniProt O43316 9-242, F177Y)
# T6 sequence: T2 sequence with F169Y, K192R
# [21] = biological target: T7, PAX4 (Homo sapiens, UniProt O43316 9-242, R227W)
# T7 sequence: T2 sequence with K192R, R219W
# [22] = biological target: ALX1 (Homo sapiens, UniProt Q15699 118-204)
# Chain of ALX1 (Homo sapiens, UniProt Q15699 118-204) (Q15699 118-204): as the sequence (Q15699 118-204 L144V) above, with V27L counted along it
# [23] = biological target: HOXD13 (Homo sapiens, UniProt P35453 263-343, T313R)
# Chain of HOXD13 (Homo sapiens, UniProt P35453 263-343, T313R) (P35453 263-343 T313R): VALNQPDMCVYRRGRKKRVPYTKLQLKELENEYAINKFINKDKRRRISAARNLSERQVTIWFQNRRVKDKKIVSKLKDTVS
# [24] = biological target: HOXD13 (Homo sapiens, UniProt P35453 263-343)
# Chain of HOXD13 (Homo sapiens, UniProt P35453 263-343) (P35453 263-343): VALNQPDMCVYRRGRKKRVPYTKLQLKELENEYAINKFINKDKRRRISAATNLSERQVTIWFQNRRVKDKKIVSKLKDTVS
# [25] = biological target: HOXD13 (Homo sapiens, UniProt P35453 263-343, T313A)
# Chain of HOXD13 (Homo sapiens, UniProt P35453 263-343, T313A) (P35453 263-343 T313A): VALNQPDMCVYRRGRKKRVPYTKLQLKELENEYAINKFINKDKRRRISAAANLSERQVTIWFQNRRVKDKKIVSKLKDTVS
# [26] = biological target: ALX4 (Homo sapiens, UniProt Q9H161 200-286, Q225E)
# Chain of ALX4 (Q9H161 200-286 Q225E): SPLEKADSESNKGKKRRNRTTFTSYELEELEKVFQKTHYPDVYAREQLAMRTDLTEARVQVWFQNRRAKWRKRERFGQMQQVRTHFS
# [27] = biological target: HOXC9 (Homo sapiens, UniProt P31274 178-260, R222W)
# Chain of HOXC9 (P31274 178-260 R222W): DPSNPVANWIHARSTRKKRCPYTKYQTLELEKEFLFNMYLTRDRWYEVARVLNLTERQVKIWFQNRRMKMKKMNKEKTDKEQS
# [28] = biological target: PROP1 (Homo sapiens, UniProt O75360 56-141)
# Chain of PROP1 (Homo sapiens, UniProt O75360 56-141) (O75360 56-141): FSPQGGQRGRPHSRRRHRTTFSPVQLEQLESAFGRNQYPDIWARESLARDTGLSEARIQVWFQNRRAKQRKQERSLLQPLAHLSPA
# [29] = biological target: PROP1 (Homo sapiens, UniProt O75360 56-141, R99H)
# Chain of PROP1 (Homo sapiens, UniProt O75360 56-141, R99H) (O75360 56-141 R99H): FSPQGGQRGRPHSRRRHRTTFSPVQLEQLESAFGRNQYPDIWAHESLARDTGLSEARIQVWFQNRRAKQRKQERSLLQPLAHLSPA
# [30] = biological target: PROP1 (Homo sapiens, UniProt O75360 56-141, F88S)
# Chain of PROP1 (Homo sapiens, UniProt O75360 56-141, F88S) (O75360 56-141 F88S): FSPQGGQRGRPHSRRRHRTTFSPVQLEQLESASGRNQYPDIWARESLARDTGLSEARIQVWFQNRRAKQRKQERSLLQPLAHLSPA
# [31] = biological target: PRRX1 (Homo sapiens, UniProt P54821 80-166, F113S)
# Chain of PRRX1 (Homo sapiens, UniProt P54821 80-166, F113S) (P54821 80-166 F113S): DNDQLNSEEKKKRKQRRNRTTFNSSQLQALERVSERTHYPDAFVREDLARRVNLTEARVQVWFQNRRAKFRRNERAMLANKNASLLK
# [32] = biological target: PRRX1 (Homo sapiens, UniProt P54821 80-166)
# Chain of PRRX1 (Homo sapiens, UniProt P54821 80-166) (P54821 80-166): as the sequence (P54821 80-166 F113S) above, with S34F counted along it
# Chain of HOXA7 (Homo sapiens, UniProt P31268 116-202) (P31268 116-202): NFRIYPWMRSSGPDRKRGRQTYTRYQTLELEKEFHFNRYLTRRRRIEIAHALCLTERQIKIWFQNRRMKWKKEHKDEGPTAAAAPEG
# Chain of HOXA7 (Homo sapiens, UniProt P31268 116-202, W177C) (P31268 116-202 W177C): as the sequence (P31268 116-202) above, with W62C counted along it
# Chain of HOXC10 (Homo sapiens, UniProt Q9NYD6 254-340) (Q9NYD6 254-340): as the sequence (Q9NYD6 254-340 K271E) above, with E18K counted along it
# Chain of ALX3 (Homo sapiens, UniProt O95076 139-225, N203Q) (O95076 139-225 N203Q): as the sequence (O95076 139-225) above, with N65Q counted along it
sequence,measurement,setting,value
AGGCAAGG,binding signal,[1],"8.35 upbm affinity estimate (log intensity, higher = more binding, comparable within an allelic series)"
same,binding signal,[2],"8.48 upbm affinity estimate (log intensity, higher = more binding, comparable within an allelic series)"
GCACGTTA,binding signal,[3],"10.7 upbm affinity estimate (log intensity, higher = more binding, comparable within an allelic series)"
GACAGCGA,binding signal,[1],"8.31 upbm affinity estimate (log intensity, higher = more binding, comparable within an allelic series)"
same,binding signal,[2],"8.41 upbm affinity estimate (log intensity, higher = more binding, comparable within an allelic series)"
GGGTACCC,binding signal,[1],"8.53 upbm affinity estimate (log intensity, higher = more binding, comparable within an allelic series)"
same,binding signal,[2],"8.44 upbm affinity estimate (log intensity, higher = more binding, comparable within an allelic series)"
CCTGTGTC,binding signal,[1],"8.55 upbm affinity estimate (log intensity, higher = more binding, comparable within an allelic series)"
same,binding signal,[2],"8.53 upbm affinity estimate (log intensity, higher = more binding, comparable within an allelic series)"
AAATGGGG,binding signal,[1],"9.82 upbm affinity estimate (log intensity, higher = more binding, comparable within an allelic series)"
same,binding signal,[2],"8.64 upbm affinity estimate (log intensity, higher = more binding, comparable within an allelic series)"
GATGTTAA,binding signal,[3],"10.8 upbm affinity estimate (log intensity, higher = more binding, comparable within an allelic series)"
GGAACTCA,binding signal,[1],"8.54 upbm affinity estimate (log intensity, higher = more binding, comparable within an allelic series)"
same,binding signal,[2],"8.56 upbm affinity estimate (log intensity, higher = more binding, comparable within an allelic series)"
AGTAGCCG,binding signal,[1],"8.51 upbm affinity estimate (log intensity, higher = more binding, comparable within an allelic series)"
same,binding signal,[2],"8.43 upbm affinity estimate (log intensity, higher = more binding, comparable within an allelic series)"
GAAGGGAC,binding signal,[1],"8.46 upbm affinity estimate (log intensity, higher = more binding, comparable within an allelic series)"
same,binding signal,[2],"8.39 upbm affinity estimate (log intensity, higher = more binding, comparable within an allelic series)"
CGAAGGGC,binding signal,[3],"9.97 upbm affinity estimate (log intensity, higher = more binding, comparable within an allelic series)"
same,binding signal,[4],"7.68 upbm affinity estimate (log intensity, higher = more binding, comparable within an allelic series)"
same,binding signal,[5],"10.1 upbm affinity estimate (log intensity, higher = more binding, comparable within an allelic series)"
same,binding signal,[6],"7.61 upbm affinity estimate (log intensity, higher = more binding, comparable within an allelic series)"
same,binding signal,[7],"7.69 upbm affinity estimate (log intensity, higher = more binding, comparable within an allelic series)"
same,binding signal,[8],"7.8 upbm affinity estimate (log intensity, higher = more binding, comparable within an allelic series)"
same,binding signal,[9],"7.67 upbm affinity estimate (log intensity, higher = more binding, comparable within an allelic series)"
ACCGGGCT,binding signal,[3],"10.1 upbm affinity estimate (log intensity, higher = more binding, comparable within an allelic series)"
same,binding signal,[10],"9.65 upbm affinity estimate (log intensity, higher = more binding, comparable within an allelic series)"
same,binding signal,[5],"10.1 upbm affinity estimate (log intensity, higher = more binding, comparable within an allelic series)"
AGTCGGCG,binding signal,[3],"10.1 upbm affinity estimate (log intensity, higher = more binding, comparable within an allelic series)"
same,binding signal,[11],"9.6 upbm affinity estimate (log intensity, higher = more binding, comparable within an allelic series)"
same,binding signal,[5],"10.1 upbm affinity estimate (log intensity, higher = more binding, comparable within an allelic series)"
same,binding signal,[12],"9.58 upbm affinity estimate (log intensity, higher = more binding, comparable within an allelic series)"
same,binding signal,[13],"9.6 upbm affinity estimate (log intensity, higher = more binding, comparable within an allelic series)"
ACCCGAGC,binding signal,[3],"10.1 upbm affinity estimate (log intensity, higher = more binding, comparable within an allelic series)"
same,binding signal,[14],"9.37 upbm affinity estimate (log intensity, higher = more binding, comparable within an allelic series)"
same,binding signal,[15],"9.24 upbm affinity estimate (log intensity, higher = more binding, comparable within an allelic series)"
same,binding signal,[16],"6.62 upbm affinity estimate (log intensity, higher = more binding, comparable within an allelic series)"
same,binding signal,[17],"9.32 upbm affinity estimate (log intensity, higher = more binding, comparable within an allelic series)"
same,binding signal,[18],"6.43 upbm affinity estimate (log intensity, higher = more binding, comparable within an allelic series)"
same,binding signal,[19],"9.28 upbm affinity estimate (log intensity, higher = more binding, comparable within an allelic series)"
same,binding signal,[5],"10 upbm affinity estimate (log intensity, higher = more binding, comparable within an allelic series)"
same,binding signal,[20],"9.29 upbm affinity estimate (log intensity, higher = more binding, comparable within an allelic series)"
same,binding signal,[21],"9.37 upbm affinity estimate (log intensity, higher = more binding, comparable within an allelic series)"
same,binding signal,[22],"6.4 upbm affinity estimate (log intensity, higher = more binding, comparable within an allelic series)"
GTTTACGA,binding signal,[3],"12.2 upbm affinity estimate (log intensity, higher = more binding, comparable within an allelic series)"
same,binding signal,[23],"10.8 upbm affinity estimate (log intensity, higher = more binding, comparable within an allelic series)"
same,binding signal,[24],"12.1 upbm affinity estimate (log intensity, higher = more binding, comparable within an allelic series)"
same,binding signal,[5],"11.6 upbm affinity estimate (log intensity, higher = more binding, comparable within an allelic series)"
same,binding signal,[25],"11.9 upbm affinity estimate (log intensity, higher = more binding, comparable within an allelic series)"
CCAATAAA,binding signal,[3],"12.1 upbm affinity estimate (log intensity, higher = more binding, comparable within an allelic series)"
same,binding signal,[26],"11.4 upbm affinity estimate (log intensity, higher = more binding, comparable within an allelic series)"
same,binding signal,[23],"11.1 upbm affinity estimate (log intensity, higher = more binding, comparable within an allelic series)"
same,binding signal,[24],"12.4 upbm affinity estimate (log intensity, higher = more binding, comparable within an allelic series)"
same,binding signal,[5],"11.3 upbm affinity estimate (log intensity, higher = more binding, comparable within an allelic series)"
same,binding signal,[25],"12.2 upbm affinity estimate (log intensity, higher = more binding, comparable within an allelic series)"
same,binding signal,[27],"11.1 upbm affinity estimate (log intensity, higher = more binding, comparable within an allelic series)"
CCTGGGAC,binding signal,[3],"9.91 upbm affinity estimate (log intensity, higher = more binding, comparable within an allelic series)"
same,binding signal,[4],"7.73 upbm affinity estimate (log intensity, higher = more binding, comparable within an allelic series)"
same,binding signal,[5],"9.99 upbm affinity estimate (log intensity, higher = more binding, comparable within an allelic series)"
same,binding signal,[6],"7.73 upbm affinity estimate (log intensity, higher = more binding, comparable within an allelic series)"
same,binding signal,[7],"7.73 upbm affinity estimate (log intensity, higher = more binding, comparable within an allelic series)"
same,binding signal,[8],"7.7 upbm affinity estimate (log intensity, higher = more binding, comparable within an allelic series)"
same,binding signal,[9],"7.68 upbm affinity estimate (log intensity, higher = more binding, comparable within an allelic series)"
AGCGGGGG,binding signal,[3],"10.1 upbm affinity estimate (log intensity, higher = more binding, comparable within an allelic series)"
same,binding signal,[14],"9.03 upbm affinity estimate (log intensity, higher = more binding, comparable within an allelic series)"
same,binding signal,[15],"9.24 upbm affinity estimate (log intensity, higher = more binding, comparable within an allelic series)"
same,binding signal,[17],"9.17 upbm affinity estimate (log intensity, higher = more binding, comparable within an allelic series)"
same,binding signal,[19],"9 upbm affinity estimate (log intensity, higher = more binding, comparable within an allelic series)"
same,binding signal,[5],"9.93 upbm affinity estimate (log intensity, higher = more binding, comparable within an allelic series)"
same,binding signal,[20],"9.11 upbm affinity estimate (log intensity, higher = more binding, comparable within an allelic series)"
same,binding signal,[28],"6.68 upbm affinity estimate (log intensity, higher = more binding, comparable within an allelic series)"
same,binding signal,[29],"6.47 upbm affinity estimate (log intensity, higher = more binding, comparable within an allelic series)"
same,binding signal,[30],"6.14 upbm affinity estimate (log intensity, higher = more binding, comparable within an allelic series)"
same,binding signal,[21],"9.16 upbm affinity estimate (log intensity, higher = more binding, comparable within an allelic series)"
GAGGCCTC,binding signal,[3],"10.1 upbm affinity estimate (log intensity, higher = more binding, comparable within an allelic series)"
same,binding signal,[10],"9.72 upbm affinity estimate (log intensity, higher = more binding, comparable within an allelic series)"
same,binding signal,[5],"10.1 upbm affinity estimate (log intensity, higher = more binding, comparable within an allelic series)"
TTAATAAA,binding signal,[3],"12.2 upbm affinity estimate (log intensity, higher = more binding, comparable within an allelic series)"
same,binding signal,[31],"11 upbm affinity estimate (log intensity, higher = more binding, comparable within an allelic series)"
same,binding signal,[5],"11.5 upbm affinity estimate (log intensity, higher = more binding, comparable within an allelic series)"
same,binding signal,[27],"11.2 upbm affinity estimate (log intensity, higher = more binding, comparable within an allelic series)"
CTTTATGA,binding signal,[3],"12.2 upbm affinity estimate (log intensity, higher = more binding, comparable within an allelic series)"
same,binding signal,[31],"10 upbm affinity estimate (log intensity, higher = more binding, comparable within an allelic series)"
same,binding signal,[23],"10.5 upbm affinity estimate (log intensity, higher = more binding, comparable within an allelic series)"
same,binding signal,[24],"11.8 upbm affinity estimate (log intensity, higher = more binding, comparable within an allelic series)"
same,binding signal,[5],"11.6 upbm affinity estimate (log intensity, higher = more binding, comparable within an allelic series)"
same,binding signal,[25],"11.5 upbm affinity estimate (log intensity, higher = more binding, comparable within an allelic series)"
same,binding signal,[32],"11.2 upbm affinity estimate (log intensity, higher = more binding, comparable within an allelic series)"
GGTTATAC,binding signal,[3],"10.8 upbm affinity estimate (log intensity, higher = more binding, comparable within an allelic series)"
GTCATGAA,binding signal,[3],"10.8 upbm affinity estimate (log intensity, higher = more binding, comparable within an allelic series)"
ATGCCATA,binding signal,[3],"11 upbm affinity estimate (log intensity, higher = more binding, comparable within an allelic series)"
AGGGCGGA,binding signal,[3],"9.89 upbm affinity estimate (log intensity, higher = more binding, comparable within an allelic series)"
same,binding signal,[23],"9.35 upbm affinity estimate (log intensity, higher = more binding, comparable within an allelic series)"
same,binding signal,[24],"9.36 upbm affinity estimate (log intensity, higher = more binding, comparable within an allelic series)"
same,binding signal,[5],"9.9 upbm affinity estimate (log intensity, higher = more binding, comparable within an allelic series)"
same,binding signal,[25],"9.37 upbm affinity estimate (log intensity, higher = more binding, comparable within an allelic series)"
